Reference: PubChem BioAssay AID1159580 (chemical genetic matrix, 2015)
“And” between values parts separate entries of the source, which are not always exact repeats. Equal entries are not always repeated. Hit rate of the full screen: of about 5,500 compounds, about 2,000 (36%) were called active. Not shown: some 18% with an inconclusive outcome. No stated cut-off is given here; in the data, active means normalized growth mostly below about 0.91 (no sharp cut-off); inconclusive means no clear call, values can overlap the other calls; inactive means mostly above about 0.92. The list shows a part of the results.

Experiment: chemical genetic growth profiling, strain panel (AID 1159580);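 further: tested at 20 µM; growth read once vehicle control cultures reached saturation at 30 °C; 1 = growth at the plate median or of vehicle wells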
Conditions: growth OD

Measured: normalized growth

Nc1ccc(S(=O)(=O)Nc2ccnn2-c2ccccc2)cc1
inactive: S. cerevisiae deletion strains, locus YJR075W, strain HOC1, stronger effect = lower value 1.02 and 1.03 | S. cerevisiae deletion strains, locus YKL009W, strain mrt4, stronger effect = lower value 0.976 | S. cerevisiae deletion strains, locus YKL068W, stronger effect = lower value 1 | S. cerevisiae deletion strains, locus YKL085W, strain MDH1 (second series), stronger effect = lower value 0.999 | S. cerevisiae deletion strains, locus YKL085W, strain MDH1, stronger effect = lower value 0.999 | S. cerevisiae deletion strains, locus YKL160W, strain elf1, stronger effect = lower value 0.989 | S. cerevisiae deletion strains, locus YKL190W, strain CNB1, stronger effect = lower value 1.01 | S. cerevisiae deletion strains, locus YKR001C, strain vps1, stronger effect = lower value 0.992 | S. cerevisiae deletion strains, locus YKR026C, strain gcn3, stronger effect = lower value 0.965 | S. cerevisiae deletion strains, locus YKR091W, strain srl3, stronger effect = lower value 0.997 | S. cerevisiae deletion strains, locus YLL001W, strain dnm1, stronger effect = lower value 0.979 | S. cerevisiae deletion strains, locus YLL026W, stronger effect = lower value 0.997 | S. cerevisiae deletion strains, locus YLL041C, strain sdh2, stronger effect = lower value 0.986 | S. cerevisiae deletion strains, locus YLR027C, strain aat2, stronger effect = lower value 0.985 | S. cerevisiae deletion strains, locus YLR039C, strain RIC1, stronger effect = lower value 0.982 | S. cerevisiae deletion strains, locus YLR058C, strain SHM2, stronger effect = lower value 1.01 | S. cerevisiae deletion strains, locus YLR102C, strain apc9, stronger effect = lower value 0.99 | S. cerevisiae deletion strains, locus YLR113W, strain HOG1, stronger effect = lower value 0.998 | S. cerevisiae deletion strains, locus YLR221C, strain rsa3, stronger effect = lower value 0.986 | S. cerevisiae deletion strains, locus YLR258W, strain gsy2, stronger effect = lower value 0.998 | S. cerevisiae deletion strains, locus YLR262C, strain YPT6 (second series), stronger effect = lower value 0.885 | S. cerevisiae deletion strains, locus YLR262C, strain YPT6, stronger effect = lower value 0.993 | S. cerevisiae deletion strains, locus YLR268W, strain sec22, stronger effect = lower value 0.998 | S. cerevisiae deletion strains, locus YLR320W, strain mms22, stronger effect = lower value 1.03 | S. cerevisiae deletion strains, locus YLR330W, strain CHS5, stronger effect = lower value 1 | S. cerevisiae deletion strains, locus YLR342W, strain FKS1 (second series), stronger effect = lower value 0.983 | S. cerevisiae deletion strains, locus YLR342W, strain FKS1, stronger effect = lower value 1.01 | S. cerevisiae deletion strains, locus YLR357W, strain rsc2, stronger effect = lower value 1 | S. cerevisiae deletion strains, locus YLR370C, strain arc18, stronger effect = lower value 1.01 | S. cerevisiae deletion strains, locus YLR371W, strain rom2, stronger effect = lower value 0.99 | S. cerevisiae deletion strains, locus YLR384C, strain iki3, stronger effect = lower value 0.977 | S. cerevisiae deletion strains, locus YLR418C, strain cdc73, stronger effect = lower value 1.01 | S. cerevisiae deletion strains, locus YML016C, strain PPZ1, stronger effect = lower value 1.01 | S. cerevisiae deletion strains, locus YML032C, strain rad52, stronger effect = lower value 0.996 | S. cerevisiae deletion strains, locus YML120C, strain ndi1, stronger effect = lower value 0.99 | S. cerevisiae deletion strains, locus YML124C, strain tub3, stronger effect = lower value 1 | S. cerevisiae deletion strains, locus YMR058W, strain fet3, stronger effect = lower value 0.986 | S. cerevisiae deletion strains, locus YMR078C, strain ctf18, stronger effect = lower value 0.998 | S. cerevisiae deletion strains, locus YMR125W, strain sto1, stronger effect = lower value 0.954 | S. cerevisiae deletion strains, locus YMR129W, stronger effect = lower value 0.988 | S. cerevisiae deletion strains, locus YMR205C, strain PFK2, stronger effect = lower value 1.05 | S. cerevisiae deletion strains, locus YMR223W, strain ubp8, stronger effect = lower value 0.991 | S. cerevisiae deletion strains, locus YMR231W, strain pep5, stronger effect = lower value 0.997 | S. cerevisiae deletion strains, locus YMR263W, strain SAP30, stronger effect = lower value 1.03 | S. cerevisiae deletion strains, locus YMR307W, strain GAS1, stronger effect = lower value 0.943 and 0.968 | S. cerevisiae deletion strains, locus YNL067W, strain RPL9B, stronger effect = lower value 1.02 | S. cerevisiae deletion strains, locus YNL071W, strain lat1, stronger effect = lower value 0.993 | S. cerevisiae deletion strains, locus YNL128W, strain TEP1, stronger effect = lower value 0.995 | S. cerevisiae deletion strains, locus YNL175C, strain NOP13, stronger effect = lower value 1.01 | S. cerevisiae deletion strains, locus YNL183C, strain NPR1, stronger effect = lower value 0.899 | S. cerevisiae deletion strains, locus YNL197C, strain WHI3, stronger effect = lower value 1.01 | S. cerevisiae deletion strains, locus YNL209W, strain ssb2, stronger effect = lower value 0.994 | S. cerevisiae deletion strains, locus YNL224C, strain SQS1, stronger effect = lower value 1 | S. cerevisiae deletion strains, locus YNL233W, strain BNI4, stronger effect = lower value 1.02 | S. cerevisiae deletion strains, locus YNL248C, strain rpa49, stronger effect = lower value 0.957 | S. cerevisiae deletion strains, locus YNL250W, strain rad50, stronger effect = lower value 1 | S. cerevisiae deletion strains, locus YNL271C, strain bni1, stronger effect = lower value 0.993 | S. cerevisiae deletion strains, locus YNL298W, strain CLA4, stronger effect = lower value 1.01 | S. cerevisiae deletion strains, locus YNL307C, strain MCK1, stronger effect = lower value 0.99 | S. cerevisiae deletion strains, locus YNL322C, strain KRE1 (second series), stronger effect = lower value 1 | S. cerevisiae deletion strains, locus YNL322C, strain KRE1, stronger effect = lower value 1.01 and 1.02 | S. cerevisiae deletion strains, locus YNR049C, strain mso1, stronger effect = lower value 0.996 | S. cerevisiae deletion strains, locus YNR052C, strain pop2, stronger effect = lower value 0.981 | S. cerevisiae deletion strains, locus YOL006C, strain TOP1, stronger effect = lower value 1.07 | S. cerevisiae deletion strains, locus YOL012C, strain htz1 1.59 | S. cerevisiae deletion strains, locus YOL147C, strain pex11, stronger effect = lower value 1.01 | S. cerevisiae deletion strains, locus YOR001W, strain rrp6, stronger effect = lower value 0.969 | S. cerevisiae deletion strains, locus YOR061W, strain CKA2, stronger effect = lower value 1.01 | S. cerevisiae deletion strains, locus YOR069W, strain VPS5, stronger effect = lower value 1.01 | S. cerevisiae deletion strains, locus YOR070C, strain gyp1, stronger effect = lower value 0.997 | S. cerevisiae deletion strains, locus YOR080W, strain dia2, stronger effect = lower value 1 | S. cerevisiae deletion strains, locus YOR083W, strain WHI5 (second series), stronger effect = lower value 1.03 | S. cerevisiae deletion strains, locus YOR083W, strain WHI5, stronger effect = lower value 0.968 | S. cerevisiae deletion strains, locus YOR106W, strain vam3, stronger effect = lower value 0.977 | S. cerevisiae deletion strains, locus YOR136W, strain idh2, stronger effect = lower value 1 | S. cerevisiae deletion strains, locus YOR144C, strain elg1, stronger effect = lower value 1 | S. cerevisiae deletion strains, locus YOR184W, strain ser1, stronger effect = lower value 0.996 | S. cerevisiae deletion strains, locus YOR231W, strain MKK1, stronger effect = lower value 0.974 | S. cerevisiae deletion strains, locus YOR265W, strain rbl2, stronger effect = lower value 1 | S. cerevisiae deletion strains, locus YOR270C, strain vph1, stronger effect = lower value 0.997 | S. cerevisiae deletion strains, locus YOR290C, strain snf2, stronger effect = lower value 0.957 | S. cerevisiae deletion strains, locus YOR316C, strain cot1, stronger effect = lower value 0.994 | S. cerevisiae deletion strains, locus YPL051W, strain arl3, stronger effect = lower value 0.978 | S. cerevisiae deletion strains, locus YPL055C, strain LGE1, stronger effect = lower value 1.05 and 1.01 | S. cerevisiae deletion strains, locus YPL078C, strain atp4, stronger effect = lower value 0.963 | S. cerevisiae deletion strains, locus YPL106C, strain sse1, stronger effect = lower value 0.993 | S. cerevisiae deletion strains, locus YPL240C, strain hsp82, stronger effect = lower value 0.979 | S. cerevisiae deletion strains, locus YPL241C, strain CIN2, stronger effect = lower value 1.01 | S. cerevisiae deletion strains, locus YPL256C, strain CLN2, stronger effect = lower value 0.975 | S. cerevisiae deletion strains, locus YPR119W, strain clb2, stronger effect = lower value 0.997 | S. cerevisiae deletion strains, locus YPR141C, strain kar3, stronger effect = lower value 1 | S. cerevisiae deletion strains, locus YPR163C, strain tif3, stronger effect = lower value 1 | S. cerevisiae deletion strains, locus YPR167C, strain met16, stronger effect = lower value 0.991 | S. cerevisiae deletion strains, strain wtn01, stronger effect = lower value 1 | S. cerevisiae strains, strain wild type, stronger effect = lower value 1.01
